This note sets out measurements from PubChem BioAssay.

Test [1] has as its system Wnt5a (protein binding on small-molecule microarray). The experiment in a line: small molecules binding Wnt5a protein – biophysical, small-molecule microarray, 635/667 nm fluorescence, primary screen (AID 1142).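 Note: fluorescence read at 667 nm with signal to noise per printed feature.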 To be noted: 635 nm fluorescence, higher = more signal.
Test [2] is described as follows: ATP-based viability of Huh7 replicon cells – cell-based, CellTiter-Glo luminescence, basal, 48 h, cytotoxicity control for HCV replication inhibitor project, primary screen (AID 1143).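 Note: Huh7 hepatoma cells carrying a hepatitis C replication reporter with no stimulus; test concentration not given here.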 The following applies: higher = more signal, called active from +8 up or from −8 down. Background: In antiviral work, replicon cells carry a viral genome segment that copies itself.
Test [3] in a line: Pseudomonas biofilm growth suppression – PAO1 strain, BacTiter-Glo luminescence, LB-PBS, primary screen (AID 1144). To be noted: P. aeruginosa PAO1 biofilm, 12 h, higher = more signal.
A short description of test [4]: basal CRE-LacZ reporter activity in PC12 – cell-based, unstimulated, primary screen (AID 1145). To be noted: no forskolin, luminescence, 4.5 h, higher = more signal, called active from +8 up or from −8 down.
A short description of test [5]: forskolin-driven CRE-LacZ activity in PC12 – cell-based, CRE-LacZ reporter, forskolin-stimulated, primary screen (AID 1146).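 Note: PC12 cells with 6xCRE LacZ reporter stimulated by forskolin 10 µM; beta-galactosidase reporter signal reflecting CREB driven transcription.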 The following applies: luminescence, 4.5 h, higher = more signal, called active from +8 up or from −8 down.
In test [6] the target is Streptavidin (Streptomyces avidinii) (UniProt P22629). Put plainly: compounds binding control protein streptavidin – biophysical, small-molecule microarray, 635/667 nm fluorescence, artefact control for SMM compound annotation, primary screen (AID 1147).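 Note: signal reflects streptavidin binding to arrayed compounds as a control protein.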 To be noted: higher = more signal.
Streptavidin (Streptomyces avidinii), sequence (P22629 whole entry, looked up): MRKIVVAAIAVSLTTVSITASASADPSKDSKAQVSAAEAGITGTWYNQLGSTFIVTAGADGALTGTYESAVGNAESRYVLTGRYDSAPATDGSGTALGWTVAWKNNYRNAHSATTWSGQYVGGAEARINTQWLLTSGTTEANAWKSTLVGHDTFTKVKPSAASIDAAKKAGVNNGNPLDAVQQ
Test [7] is described as follows: probe aInhba binding on compound microarray – biochemical, small-molecule microarray, 635/667 nm fluorescence, primary screen (AID 1148).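 Note: score merges 667nm spot fluorescence with signal-to-noise for antibody binding to printed compounds.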 The following applies: higher = more signal.
The target of test [8] is Torsin-1A (Homo sapiens) (UniProt O14656). The experiment in a line: TOR1A wild-type binding on microarray – cell lysate, small-molecule microarray, lysate, 635/667 nm, primary screen (AID 1149). The following applies: COS7 hTOR1A-WT lysate, 635 nm fluorescence, higher = more signal.
Torsin-1A (Homo sapiens), sequence (O14656 whole entry, looked up): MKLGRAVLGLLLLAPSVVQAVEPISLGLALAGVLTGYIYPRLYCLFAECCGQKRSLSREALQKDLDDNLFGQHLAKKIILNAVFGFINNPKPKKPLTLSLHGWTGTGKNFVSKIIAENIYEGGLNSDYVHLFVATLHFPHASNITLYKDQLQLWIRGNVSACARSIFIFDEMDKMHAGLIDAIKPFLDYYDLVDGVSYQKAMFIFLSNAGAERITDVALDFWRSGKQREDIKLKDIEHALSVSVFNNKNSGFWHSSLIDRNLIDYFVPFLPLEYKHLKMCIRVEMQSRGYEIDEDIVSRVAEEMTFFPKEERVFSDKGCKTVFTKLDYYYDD
Test [9] shares this target. Put plainly: torsin A mutant lysate binding on microarrays – cell lysate, small-molecule microarray, COS7 lysate, 635/667 nm fluorescence, primary screen (AID 1150).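 Note: score pools 667 nm emission and signal to noise measuring lysate protein binding.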 To be noted: COS7 hTOR1A mutant lysate, 635 nm fluorescence, higher = more signal.
Test [10] concerns Sonic hedgehog protein (Shh). The experiment in a line: Sonic hedgehog microarray binding compounds – biochemical, small-molecule microarray, 635/667 nm fluorescence, primary screen (AID 1151).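 Note: Shh protein binding to compounds spotted on small-molecule microarray slides; score combines spot fluorescence intensity with signal-to-noise across triplicate slides.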 To be noted: 635 nm fluorescence, higher = more signal.

Each structure is given as a SMILES string. Activity calls are given as the source filed them. Unless noted, the rule behind the calls is not given here.

As to `CN(C)CCCNC(=O)[C@@H]1c2ccccc2C(=O)N(Cc2ccccc2C(F)(F)F)[C@H]1c1ccc(CO)cc1`, the composite z-score in test [1] is 0.0246; in [6] it was -0.734; in test [7], -0.16; with Torsin-1A (Homo sapiens) [8], 0.0406; with Torsin-1A (Homo sapiens) [9] it was -0.0393; in [10], 0.547. Also, the z-score in test [2] was -0.574 (inactive); in [3] it was 0.405 (inactive); in [4] it was -0.206 (inactive); in test [5], -0.951 (inactive).
For the compound `COc1ccc([Si](C)(C)[C@@H]2[C@@H](CC(=O)N3Cc4ccccc4C[C@H]3CO)O[C@]3(C(=O)N(Cc4cccc(N5CCOC5=O)c4)c4ccccc43)[C@H]2C)cc1`, the composite z-score is 0.244 in test [1]; -0.281 in test [6]; -0.0581 in [7]; 0.846 with Torsin-1A (Homo sapiens) [8]; 0.737 with Torsin-1A (Homo sapiens) [9]; 2.11 in [10]. Besides, the z-score in test [2] was -4.12 (inactive); in test [3], 0.291 (inactive); in [4], -0.491 (inactive); in test [5], -0.318 (inactive).
`CC(C)NC(=O)[C@@]1(c2ccc([N+](=O)[O-])cc2)CC(=O)N(CC23CC4CC(CC(C4)C2)C3)[C@@H]1c1ccc(CO)cc1`: the composite z-score was determined as 0.821 in test [1]; 0.771 in test [6]; 1.19 in test [7]; 1.17 with Torsin-1A (Homo sapiens) [8]; 1.36 in the test with Torsin-1A (Homo sapiens) [9]; 1.95 in test [10]. For the same compound, the z-score in test [2] is -4.42 (inactive); in test [3], -0.336 (inactive); in test [4], 0.362 (inactive); in [5], 0.795 (inactive).
Take `C=CC[C@@]1(C(=O)OC)N=C(c2ccc(OCCCO)cc2)O[C@@H]1c1ccccc1N=[N+]=[N-]`: the composite z-score in [1] is 0.938; in test [6], -0.195; in test [7] it was 0.286; with Torsin-1A (Homo sapiens) [8], 0.288; with Torsin-1A (Homo sapiens) [9] it was 0.672; in [10], 2.02. The z-score in [2] was -3.5 (inactive); in test [3], -1.57 (inactive); in test [4], 1.79 (inactive); in [5] it was -0.775 (inactive).
As for `CC(C)=C1C(=O)C(c2ccccc2)=C2CN3C(=O)N(CCc4ccccc4)C(=O)[C@]3(C)[C@H]21`, the composite z-score in [1] is -0.0006; in test [6], 0.509; in [7], -0.016; with Torsin-1A (Homo sapiens) [8] it was -0.656; in the test with Torsin-1A (Homo sapiens) [9], -0.124; in [10], -0.223. Also, the z-score is -2.42 (inactive) in test [2], 0.64 (inactive) in [3], 0.0177 (inactive) in [4] and 0.839 (inactive) in [5].
`CO[C@H]1O[C@H](CO)[C@@H](OC(=O)Nc2ccccc2-c2ccccc2)[C@H](OC(=O)Nc2ccccc2)[C@H]1OC(=O)Nc1ccccc1`: the composite z-score came out at 1.32 in test [1]; 0.29 in test [6]; 0.122 in test [7]; 0.616 in the test with Torsin-1A (Homo sapiens) [8]; 1.6 in the test with Torsin-1A (Homo sapiens) [9]; 1.1 in test [10]. In addition, the z-score is -3.8 (inactive) in [2], -0.589 (inactive) in test [3], -0.254 (inactive) in test [4] and -2.07 (inactive) in test [5].
As for `COc1ccc(C(O)C2C=CC3C(=O)NC(=O)C3N2Nc2ccc(Cl)cc2Cl)c2ccccc12` (stereo not given), the composite z-score is -0.181 in [1]; 0.767 in [6]; -0.0757 in test [7]; -0.392 in the test with Torsin-1A (Homo sapiens) [8]; 0.275 with Torsin-1A (Homo sapiens) [9]; 0.461 in test [10]. Besides, the z-score in test [2] was -1.74 (inactive); in test [3], -1.13 (inactive); in test [4], 1.01 (inactive); in test [5], -0.525 (inactive).
As for `C=C(C)[C@@H]1CC=C(C(O)C2C=CC3C(=O)N(c4ccccc4)C(=O)C3N2Nc2ccc([N+](=O)[O-])cc2)CC1` (stereo not given in full), the composite z-score was 0.331 in test [1]; 1.5 in test [6]; 0.19 in test [7]; 0.875 with Torsin-1A (Homo sapiens) [8]; 0.685 with Torsin-1A (Homo sapiens) [9]; 1.11 in test [10]. The z-score in [2] is -1.14 (inactive); in test [3], -1.4 (inactive); in test [4] it was -0.527 (inactive); in test [5], -0.605 (inactive).
With `CC1CC/C=C\[C@H]2OC34C=CCN(Cc5ccccc5)C(=O)[C@H]3N(CCCCCCO)C(=O)[C@@H]4C2C(=O)O1` (stereo not given in full), the composite z-score is -0.523 in test [1]; -0.871 in test [6]; -0.206 in test [7]; 1.4 in the test with Torsin-1A (Homo sapiens) [8]; -0.549 in the test with Torsin-1A (Homo sapiens) [9]; 0.06 in [10]. Besides, the z-score in [2] was -0.649 (inactive); in test [3], 2.79 (inactive); in test [4], 0.329 (inactive); in test [5], 0.138 (inactive).
For `Cc1ccc(N2C(=O)c3ccccc3[C@](C)(C(=O)NCCCN(C)C)[C@@H]2c2ccc(CO)cc2)nc1`, the composite z-score is -0.169 in test [1]; -0.0986 in test [6]; -0.0983 in test [7]; -1.38 in the test with Torsin-1A (Homo sapiens) [8]; -1.27 with Torsin-1A (Homo sapiens) [9]; -1.01 in [10]. Further, the z-score in test [2] is 0.368 (inactive); in test [3] it was 0.414 (inactive); in test [4], 0.0279 (inactive); in test [5], 0.64 (inactive).
On to `CCCNC(=O)[C@@]1(c2ccc([N+](=O)[O-])cc2)CC(=O)N(C(C)C)[C@@H]1c1ccc(CO)cc1`, for which the composite z-score in test [1] was -0.47; in test [6] it was -1.07; in [7] it was -0.153; with Torsin-1A (Homo sapiens) [8], -2.12; with Torsin-1A (Homo sapiens) [9], -0.42; in [10] it was -0.738. The z-score was -1.22 (inactive) in [2], 0.313 (inactive) in test [3], 0.558 (inactive) in [4] and 0.282 (inactive) in test [5].
As to `CCCCCC1=C2CNC(CC(C)C)(C(=O)OC)C=C2C(C)C1=O` (stereo not given), the composite z-score is -0.025 in [1]; 0.428 in test [6]; 0.0668 in test [7]; -0.276 with Torsin-1A (Homo sapiens) [8]; -0.207 with Torsin-1A (Homo sapiens) [9]; -0.242 in test [10]. Further, the z-score is -0.575 (inactive) in [2], 0.661 (inactive) in test [3], 0.0041 (inactive) in [4] and 0.728 (inactive) in test [5].
Consider `CC(C)(C)N1CC=CC23O[C@@H]4C=CCOC(=O)[C@@H]4[C@H]2C(=O)N(CCO)[C@@H]3C1=O` (stereo not given in full), for which the composite z-score in test [1] was -0.887; in [6], -1.61; in test [7], -0.32; in the test with Torsin-1A (Homo sapiens) [8] it was -2.49; with Torsin-1A (Homo sapiens) [9], -1.07; in test [10] it was -0.863. The z-score in [2] was 0.262 (inactive); in test [3], 1.7 (inactive); in test [4] it was 0.744 (inactive); in test [5] it was 1.07 (inactive).
With `C=C(C)[C@@H]1CC=C(C(O)C2C=CC3C(=O)N(C)C(=O)C3N2Nc2ccc([N+](=O)[O-])cc2[N+](=O)[O-])CC1` (stereo not given in full), the composite z-score in test [1] is 0.291; in test [6] it was 0.707; in [7] it was -0.0762; in the test with Torsin-1A (Homo sapiens) [8], 0.414; in the test with Torsin-1A (Homo sapiens) [9] it was 1.14; in test [10], 0.413. The z-score in test [2] is -0.181 (inactive); in test [3], 0.0728 (inactive); in test [4], 2.16 (inactive); in [5], 0.386 (inactive).
